In PubChem BioAssay (NCI):
This is part of a sample that, as a whole, favours compounds with a hit. Of some 83,000 tested, about 20% had one in any assay.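 The test compound was applied at a single concentration to cells in 96-well plates for 48 hours, and percent growth was recorded.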 Values without a mark were called inactive. Activity calls are given as the source filed them.

test system: UACC-62 melanoma; assay: NCI-60 one-dose screen, 48 h (100 = growth as untreated, 0 = no growth, -100 = all killed); details: 10 µM unless noted
Experimental: Growth inhibition of the UACC-62 human tumor cell line is measured as a screen for anti-cancer activity. Cells are grown in 96 well plates and exposed to the test compound for 48 hours. Compounds are tested at a single concentration, which is 10^-5 M for most compounds. The reported endpoint is percent growth (GI% or GIPRCNT), where numbers from 0 - 100% represent growth inhibition, and numbers from -100% - 0 represent cell death. For example, a value of 40 represents 60% growth inhibition. A value of 0 means no net growth occurred over the course of the experiment. A value of -40 indicates 40% of cells at the beginning of the experiment died by the end of the experiment. A value of -100 means all cells are dead at the end of the experiment.
NCI-60 Human Tumor Cell Lines Screen was performed using the standard one-dose NCI protocol, which is described in more detail at https://dtp.cancer.gov/discovery_development/nci-60/default.htm.
Compounds with GIPRCNT values below 10 were considered active. Activity score was based on GIPRCNT using the following formula: […]
Score is 0 for GIPRCNT values of 100 or above, 50 for GIPRCNT values of 0, and 100 for GIPRCNT values of -100.

**Q.** Which growth does the source give for CC[C@]12C=CCN3CC[C@@]4(c5ccc(OC)cc5N(C)[C@H]4[C@@](O)(C(=O)OC)[C@@H]1OC(=O)CCC(=O)O[C@H]1CC[C@H]4[C@@H]5CCC6=CC(=O)CC[C@@H]6[C@H]5CC[C@]14C)[C@@H]32 here?
**A.** -53.8% [100 µM] (active)

**Q.** CCN(CC)c1cc(N)c(Cc2c(N)cc(N(CC)CC)cc2Cl)c(Cl)c1 was tested. Which growth did it give?
**A.** 47.5%

**Q.** CCOc1cc(NC(=O)c2ccccc2)c(OCC)cc1N was tested. Which growth did it give?
**A.** 106%

**Q.** COCc1nc2ccccc2[nH]1 was tested. Which growth did it give?
**A.** 99.1%

**Q.** Which growth does the source give for O=C(CSc1nccc(Nc2ccc(S(=O)(=O)Nc3ccccn3)cc2)n1)c1ccc(Cl)cc1 here?
**A.** 82.4%

**Q.** Cc1cc(C)c(O)c(CNCCCCCCNCc2cc(C)cc(C)c2O)c1 was tested. Which growth did it give?
**A.** -68.9% (active)

**Q.** With C#CCOc1ccc(C2=NN(CC3CC3)C3N=C(Cl)c4ncn(CC5CC5)c4N23)cc1OCC#C (stereo not given) as the molecule, how does the growth read?
**A.** 59.7%

**Q.** With O=C1NC(=O)C(Cc2ccccc2)(Cc2ccccc2)N1 as the molecule, how does the growth read?
**A.** 97%

**Q.** Which growth does the source give for c1coc2occoc=2o1 here?
**A.** 102%

**Q.** With O=S(=O)(/N=c1/n(-c2ccccc2)nc2n1CCN2C1=NCCN1)c1ccc(-c2ccccc2)cc1 as the molecule, how does the growth read?
**A.** 109%

**Q.** For CC1Cc2c(Cl)ncnc2N(C)c2ccccc21 (stereo not given), which growth is on record?
**A.** 13.5%

**Q.** With c1nc(N2CCOCC2)c2[nH]ccc2n1 as the molecule, how does the growth read?
**A.** 103%

**Q.** For Cc1ccc(NC(=O)N[C@@H](Cc2cc(F)cc(F)c2)C(=O)N[C@@H]2C(=O)N3CCC[C@H]3C(=O)N3CCOC[C@H]3C(=O)N[C@@H](C)C(=O)N3C[C@H](C)C[C@H]3C(=O)O[C@H]2C)cc1, which growth is on record?
**A.** 26.3%

**Q.** How did the growth turn out when CC1Cc2c(ncnc2-n2cnc3ccccc32)N(C)c2ccccc21 (stereo not given) was run?
**A.** 30.9%

**Q.** Cc1ccc(S(=O)(=O)Nc2ccccc2)cc1N was tested. Which growth did it give?
**A.** 90.8%

**Q.** How did the growth turn out when C[C@H]1[C@H](C)CC[C@]2(COC(=O)CCC(=O)O)CC[C@]3(C)C(=CC[C@@H]4[C@@]5(C)CCCNC(C)(C)[C@@H]5CC[C@]43C)[C@H]12 was run?
**A.** 56.3% [100 µM]

**Q.** With CCC(Br)(CC)C(=O)c1ccc(OCC(=O)O)c(Cl)c1Cl as the molecule, how does the growth read?
**A.** 87.4%

**Q.** CCN(CC)c1ccc2cc(C(Nc3ccc(Cl)cc3)c3nnnn3C(C)(C)C)c(=O)oc2c1 (stereo not given) was tested. Which growth did it give?
**A.** 70%

**Q.** How did the growth turn out when CC1Cc2c(Cl)ncnc2N(C)c2ccc(Cl)cc21 (stereo not given) was run?
**A.** 11.8%

**Q.** For CC1(C)OC2[C@@H](CNC(=O)NC(=O)NC(=O)CI)O[C@@H](n3cnc4c(NC(=O)Nc5ccccc5)ncnc43)[C@H]2O1 (stereo not given in full), which growth is on record?
**A.** 93.8%

**Q.** How did the growth turn out when Cc1ccccc1OC(=O)c1cccc(Cl)c1 was run?
**A.** 105%

**Q.** Which growth does the source give for O=c1[nH]c(CN2CCN(c3cccc(Cl)c3)CC2)nc2cc(Cl)ccc12 here?
**A.** 93.8%

**Q.** Which growth does the source give for O=C(O)CSCc1nnc2n(Cc3ccccc3)c(=O)c3c4c(sc3n12)CCCC4 here?
**A.** 75.4%

**Q.** With Nn1c(Nc2ccc(S(=O)(=O)Nc3ncccn3)cc2)nnc(/C=C/c2c(O)ccc3ccccc23)c1=O as the molecule, how does the growth read?
**A.** 84.3%

**Q.** Which growth does the source give for O=c1cc(-c2ccccc2)oc2cc(OCc3cn(Cc4ccc(F)cc4)nn3)cc(O)c12 here?
**A.** 53.2% [100 µM]

**Q.** Cc1ccc(Cn2c(O)c(N=NC(=O)c3ccc(S(N)(=O)=O)cc3)c3ccccc32)cc1 was tested. Which growth did it give?
**A.** 86.7%

**Q.** Which growth does the source give for COc1ccc(NC(=O)Nc2ccc(-c3cccnc3)cc2N2CCC(CO)CC2)cc1 here?
**A.** 68.7%

**Q.** How did the growth turn out when CC(C)C1=NOC(=O)C1=Cc1cn(-c2ccccc2)nc1-c1ccc(Cl)cc1 was run?
**A.** 75.6%

**Q.** How did the growth turn out when O=C1CC(c2ccc3c(c2)OCO3)Nc2ccccc21 (stereo not given) was run?
**A.** 20.1%

**Q.** With CCOC(=O)c1nn(C2CCCCO2)c2ccc(NC(=O)CN3CCOCC3)cc12 (stereo not given) as the molecule, how does the growth read?
**A.** 102%

**Q.** How did the growth turn out when CC(C)(C)OC(=O)N1C=C/C(=C\Cn2cc(-c3ccccc3)nn2)CC1 was run?
**A.** 65.6%

**Q.** With CCCCCCCCCCCCCCCCCCNC(=S)N/N=C/c1ccc(OC)c(OC)c1 as the molecule, how does the growth read?
**A.** 86.1%

**Q.** With COc1ccc(-c2cc(-c3ccc(Cl)cc3)nc(SCCCCCCC(=O)NO)n2)cc1 as the molecule, how does the growth read?
**A.** 14.9%

**Q.** For C[n+]1c(-c2ccccc2)c2cc(N)ccc2c2ccccc21, which growth is on record?
**A.** 0.188% (active)

**Q.** With CC(C)CCSc1nc(N)nc2nc[nH]c12 as the molecule, how does the growth read?
**A.** 82.3%

**Q.** With N/C(=N\c1nc2ccccc2[nH]1)NC(=O)Cc1cccc2ccccc12 as the molecule, how does the growth read?
**A.** 81.8%

**Q.** How did the growth turn out when COc1ccc(C(=O)c2nccc3cc(OC)c(OC)cc23)cc1OC was run?
**A.** 96.4%

**Q.** With CC1(C)CC[C@]2(C(N)=O)CC[C@]3(C)C(=CC[C@@H]4[C@@]5(C)C/C(=C/c6ccncc6)C(=O)C(C)(C)[C@@H]5CC[C@]43C)[C@@H]2C1 as the molecule, how does the growth read?
**A.** -79.7% [100 µM] (active)

**Q.** With CC/C=C(\C)C(CCC)(CN=O)C(=O)OCC (stereo not given) as the molecule, how does the growth read?
**A.** 110%

**Q.** How did the growth turn out when NC(=O)c1c(NC(=O)COC(=O)Cc2ccccc2F)sc2c1CCC2 was run?
**A.** 97%
